Results: PubChem BioAssay (EPA / NIEHS)
Results filed as inconclusive are left out. Active and inactive are the calls of the source. The calls were made as follows, unless noted: active = hit-call score of the fitted dose curve at least 0.9, where 1 is the maximum; inactive = score below 0.9.

Legend:
[1] = ACEA_ER_80hr: ACEA Biosciences xCELLigence Real-Time Cell Analysis on Estrogen Receptor Agonism for Proliferation (AID 2282667; active = hit-call score of the fitted dose curve at least 0.9, where 1 is the maximum); conditions: T47D proliferation, impedance (xCELLigence), 80 h
Method in brief: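 Cell-growth kinetics were measured by impedance in T47D cells treated continuously with compound (top 100 uM final, 1:4 steps, 8 points). Activity at 80 h was scored as signal gain over the DMSO baseline.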

[2] = ATG_CRE_CIS: Attagene CIS-FACTORIAL HepG2 Assay for human cAMP Responsive Element (CRE) binding protein 3 (AID 2282926); conditions: HepG2 CRE cis-reporter, Attagene multiplexed mRNA; actives raise or lower the signal
Method in brief: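 Cells carrying cis-regulated reporter constructs respond through their own endogenous factors. After 24 h treatment, RNA is reverse-transcribed, amplified, labelled and sized by capillary electrophoresis; up- and down-regulation are both scored against vehicle.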

[3] = target: CCAAT/enhancer-binding protein beta (Homo sapiens) (UniProt P17676); test: ATG_C_EBP_CIS: Attagene CIS-FACTORIAL HepG2 Assay for human CCAAT/Enhancer Binding Protein (C/EBP) beta (AID 2282927); conditions: HepG2 Attagene cis-factorial transcription factor reporter; actives raise or lower the signal
Sequence of CCAAT/enhancer-binding protein beta (Homo sapiens) (P17676 whole entry, looked up): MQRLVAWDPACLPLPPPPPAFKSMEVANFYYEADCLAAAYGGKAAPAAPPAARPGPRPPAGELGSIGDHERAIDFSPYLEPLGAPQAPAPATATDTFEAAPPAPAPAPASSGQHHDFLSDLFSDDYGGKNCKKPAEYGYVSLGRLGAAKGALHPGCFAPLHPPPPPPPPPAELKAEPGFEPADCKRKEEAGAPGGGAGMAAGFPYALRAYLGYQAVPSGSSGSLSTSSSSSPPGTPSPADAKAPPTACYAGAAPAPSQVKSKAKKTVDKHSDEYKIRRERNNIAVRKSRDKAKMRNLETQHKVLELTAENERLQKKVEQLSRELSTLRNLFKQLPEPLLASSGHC
Method in brief: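 HepG2 transiently transfected with multiplexed reporter units under cis-regulatory promoters reporting endogenous C/EBPb activity. After 24 h exposure, reporter mRNA assayed by RT-PCR, fluorescent labelling, HpaI digestion and capillary electrophoresis; bidirectional fitting versus DMSO.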

[4] = ATG_CMV_CIS: Attagene CIS-FACTORIAL HepG2 Assay for human CMV (Internal Marker) (AID 2282928); conditions: HepG2 CMV promoter reporter, transcription factor profiling; actives raise or lower the signal;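 also: endpoint acts as a background internal control marker rather than a target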
Method in brief: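 Bidirectional fits against DMSO are applied to reporter mRNA, read by RT-PCR with capillary electrophoresis, from HepG2 cells exposed 24 h. The endpoint serves as an internal CMV background marker within the cis-factorial reporter panel.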

[5] = ATG_DR4_LXR_CIS: Attagene CIS-FACTORIAL HepG2 Assay for human Liver X Receptor (LXR), DR4 submotif (AID 2282929); conditions: HepG2 Attagene DR4 cis-reporter, mRNA transcription; actives raise or lower the signal
Method in brief: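 After transient transfection with multiplexed cis-promoter reporter units, HepG2 cells received test chemicals for 24 h. Reporter mRNA induction, detected by fluorescence after RT-PCR and capillary electrophoresis, was scored relative to DMSO.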

[6] = target: Aryl hydrocarbon receptor (Homo sapiens) (UniProt P35869); test: ATG_Ahr_CIS: Attagene CIS-FACTORIAL HepG2 Assay for human Aryl Hydrocarbon Receptor (Ahr) (AID 2282930); conditions: HepG2 AhR cis-factorial reporter transcription; actives raise or lower the signal
Sequence of Aryl hydrocarbon receptor (Homo sapiens) (P35869 whole entry, looked up): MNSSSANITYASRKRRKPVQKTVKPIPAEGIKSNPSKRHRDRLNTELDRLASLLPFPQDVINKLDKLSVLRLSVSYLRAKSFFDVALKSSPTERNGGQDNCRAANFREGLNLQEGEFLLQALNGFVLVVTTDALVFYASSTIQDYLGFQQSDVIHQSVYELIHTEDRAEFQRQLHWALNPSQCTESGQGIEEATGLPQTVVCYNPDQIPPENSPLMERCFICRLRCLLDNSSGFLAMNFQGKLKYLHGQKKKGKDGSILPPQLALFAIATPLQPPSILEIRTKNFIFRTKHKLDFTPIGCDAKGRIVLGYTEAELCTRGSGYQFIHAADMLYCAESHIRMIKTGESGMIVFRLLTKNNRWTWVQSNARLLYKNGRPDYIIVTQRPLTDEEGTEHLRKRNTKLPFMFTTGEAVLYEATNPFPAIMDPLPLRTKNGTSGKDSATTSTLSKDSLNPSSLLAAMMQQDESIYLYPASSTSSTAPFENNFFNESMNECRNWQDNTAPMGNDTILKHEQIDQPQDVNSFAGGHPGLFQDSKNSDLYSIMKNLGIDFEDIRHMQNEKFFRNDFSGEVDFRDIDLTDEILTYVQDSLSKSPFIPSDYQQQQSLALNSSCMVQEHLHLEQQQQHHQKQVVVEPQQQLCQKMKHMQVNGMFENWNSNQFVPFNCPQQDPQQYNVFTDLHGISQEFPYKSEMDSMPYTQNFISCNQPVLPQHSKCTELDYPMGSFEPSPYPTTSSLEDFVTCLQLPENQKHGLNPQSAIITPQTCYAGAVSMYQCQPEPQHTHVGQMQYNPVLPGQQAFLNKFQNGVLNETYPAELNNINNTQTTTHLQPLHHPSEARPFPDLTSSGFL
Method in brief: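 HepG2 cells transiently transfected with cis-element-driven multiplexed reporter units; endogenous AhR activity read as reporter mRNA 24 h after dosing, via RT-PCR, 6-FAM labelling, HpaI digestion and capillary electrophoresis. Bidirectional fit relative to DMSO.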

[7] = ATG_AP_1_CIS: Attagene CIS-FACTORIAL HepG2 Assay for human Activator Protein 1 (AP-1) (AID 2282931); conditions: HepG2 Attagene cis-factorial AP-1 reporter mRNA; actives raise or lower the signal
Method in brief: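 After 24 h incubation with test chemical, RNA from transfected HepG2 cells was reverse-transcribed, amplified, fluorescently labelled and digested before capillary electrophoresis. Reporters were driven by cis-regulatory promoters; activity fitted bidirectionally versus DMSO.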

[8] = ATG_BRE_CIS: Attagene CIS-FACTORIAL HepG2 Assay for human Bone Morphogenetic Protein (BMP) Response Element (BRE) (AID 2282933); conditions: HepG2 BMP response element reporter, Attagene transcription factor profiling; actives raise or lower the signal
Method in brief: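 HepG2 cells transiently transfected with multiplexed cis-element reporter units were dosed with chemical for 24 h. Reporter mRNA was measured by RT-PCR with fluorescent labelling, HpaI digestion and capillary electrophoresis; bidirectional fitting relative to DMSO.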

[9] = target: Retinoic acid receptor alpha (Homo sapiens) (UniProt P10276); test: ATG_DR5_RAR_CIS: Attagene CIS-FACTORIAL HepG2 Assay for human Retinoic Acid Receptor Alpha (RARE), DR5 submotif (AID 2282934); conditions: HepG2 Attagene cis-factorial RARE DR5 reporter, mRNA; actives raise or lower the signal
Sequence of Retinoic acid receptor alpha (Homo sapiens) (P10276 whole entry, looked up): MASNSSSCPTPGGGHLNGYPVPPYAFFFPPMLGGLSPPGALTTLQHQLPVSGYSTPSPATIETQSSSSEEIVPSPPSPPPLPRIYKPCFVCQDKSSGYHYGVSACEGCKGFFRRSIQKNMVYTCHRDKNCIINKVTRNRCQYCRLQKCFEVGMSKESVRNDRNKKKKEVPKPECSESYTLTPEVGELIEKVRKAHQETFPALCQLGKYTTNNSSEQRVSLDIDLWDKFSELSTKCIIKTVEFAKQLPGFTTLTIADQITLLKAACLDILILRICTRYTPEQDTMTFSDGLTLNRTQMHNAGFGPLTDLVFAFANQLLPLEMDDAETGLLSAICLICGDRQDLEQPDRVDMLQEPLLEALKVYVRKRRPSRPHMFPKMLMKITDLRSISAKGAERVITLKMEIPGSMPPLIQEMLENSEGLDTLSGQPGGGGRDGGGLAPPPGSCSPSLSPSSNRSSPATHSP
Method in brief: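 HepG2 cells transiently transfected with multiplexed reporter units; DR5 cis-element drives reporter through endogenous transcription factors. After 24 h dosing, reporter mRNA quantified by RT-PCR, fluorescent labeling, HpaI digestion and capillary electrophoresis; bidirectional fitting versus DMSO.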

[10] = target: Transcription factor E2F1 (Homo sapiens) (UniProt Q01094); test: ATG_E2F_CIS: Attagene CIS-FACTORIAL HepG2 Assay for human E2F Transcription Factor 1 (AID 2282935); conditions: HepG2 Attagene cis-reporter, E2F reporter RNA transcripts; actives raise or lower the signal
Sequence of Transcription factor E2F1 (Homo sapiens) (Q01094 whole entry, looked up): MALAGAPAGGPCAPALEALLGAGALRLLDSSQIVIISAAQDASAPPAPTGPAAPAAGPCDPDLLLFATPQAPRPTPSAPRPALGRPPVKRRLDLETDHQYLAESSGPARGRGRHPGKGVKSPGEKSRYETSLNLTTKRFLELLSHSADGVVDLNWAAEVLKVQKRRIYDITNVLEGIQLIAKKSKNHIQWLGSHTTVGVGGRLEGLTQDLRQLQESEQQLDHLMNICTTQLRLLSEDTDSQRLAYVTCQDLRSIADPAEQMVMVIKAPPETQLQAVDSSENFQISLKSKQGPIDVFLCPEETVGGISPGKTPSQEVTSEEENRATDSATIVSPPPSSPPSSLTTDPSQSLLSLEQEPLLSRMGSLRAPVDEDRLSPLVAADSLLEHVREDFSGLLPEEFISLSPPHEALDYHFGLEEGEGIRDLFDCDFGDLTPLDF
Method in brief: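 Transient MRTU transfection of HepG2; 24 h compound exposure; RNA → oligo(dT) RT → PCR → FAM label → HpaI cut → CE fluorescence. Gain/loss of signal fit against DMSO.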

[11] = ATG_E_Box_CIS: Attagene CIS-FACTORIAL HepG2 Assay for human Enhancer Box (E-box) (AID 2282936); conditions: HepG2 E-box cis-reporter transcription, actives raise or lower the signal
Method in brief: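 Transiently transfected HepG2, endogenous TF-driven reporters, 24 h dosing. Readout: RT-PCR plus capillary electrophoresis of fluorescent reporter fragments. Gain or loss of signal fitted bidirectionally against DMSO baseline.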

[12] = ATG_M_61_CIS: Attagene CIS-FACTORIAL HepG2 Assay for M61 Transcription Factor (Internal Marker) (AID 2282937); conditions: HepG2 Attagene CIS-FACTORIAL M61 internal marker reporter; actives raise or lower the signal
Method in brief: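 Using transiently transfected HepG2 liver cells, reporter transcript levels were assessed 24 h post-dosing by RT-PCR and capillary electrophoresis. Changes in either direction were fitted relative to DMSO controls.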

[13] = ATG_EGR_CIS: Attagene CIS-FACTORIAL HepG2 Assay for human Early Growth Response 1 (EGR1) (AID 2282938); conditions: HepG2 Attagene CIS-FACTORIAL EGR reporter mRNA; actives raise or lower the signal
Method in brief: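 Fluorescent capillary-electrophoresis signal of reporter cDNA fragments serves as read-out. HepG2 cells bear transiently transfected cis-promoter reporter units and are exposed 24 h; gain- or loss-of-signal is fitted against DMSO.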

[14] = ATG_M_19_CIS: Attagene CIS-FACTORIAL HepG2 Assay for M19 Transcription Factor (Internal Marker) (AID 2282939); conditions: HepG2 Attagene CIS-FACTORIAL M19 internal marker reporter; actives raise or lower the signal
Method in brief: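 HepG2 cells transiently transfected with cis-regulated multiple reporter transcription units were dosed for 24 h; reporter mRNA was quantified by RT-PCR, 6-FAM primer-extension labelling, HpaI digestion and capillary electrophoresis, with bidirectional fitting against DMSO baseline.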

[15] = ATG_ERE_CIS: Attagene CIS-FACTORIAL HepG2 Assay for Estrogen Response Element (ERE) (AID 2282940); conditions: HepG2 ERE cis-reporter, Attagene RNA transcript; actives raise or lower the signal
Method in brief: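 HepG2 cells transiently transfected with cis-promoter-driven multiplexed reporter transcription units report endogenous TF activity. After 24 h compound exposure, reporter mRNA is quantified by RT-PCR with capillary electrophoresis fluorescence; bidirectional fitting versus DMSO baseline.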

[16] = ATG_Ets_CIS: Attagene CIS-FACTORIAL HepG2 Assay for human Erythroblast Transformation Specific (ETS) (AID 2282941); conditions: HepG2 ETS cis-reporter transcription, actives raise or lower the signal
Method in brief: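 Endogenous transcription factor activity read as reporter mRNA via RT-PCR and capillary electrophoresis, with gain or loss fitted bidirectionally against DMSO. Human HepG2 liver cells, transiently transfected CIS reporter constructs, 24 h exposure.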

[17] = target: Hepatocyte nuclear factor 3-beta (Homo sapiens) (UniProt Q9Y261); test: ATG_FoxA2_CIS: Attagene CIS-FACTORIAL HepG2 Assay for human Forkhead box A2 (FOXA2) (AID 2282942); conditions: HepG2 cis-reporter transcription factor activity, 24 h; actives raise or lower the signal
Sequence of Hepatocyte nuclear factor 3-beta (Homo sapiens) (Q9Y261 whole entry, looked up, the tested form may be a part): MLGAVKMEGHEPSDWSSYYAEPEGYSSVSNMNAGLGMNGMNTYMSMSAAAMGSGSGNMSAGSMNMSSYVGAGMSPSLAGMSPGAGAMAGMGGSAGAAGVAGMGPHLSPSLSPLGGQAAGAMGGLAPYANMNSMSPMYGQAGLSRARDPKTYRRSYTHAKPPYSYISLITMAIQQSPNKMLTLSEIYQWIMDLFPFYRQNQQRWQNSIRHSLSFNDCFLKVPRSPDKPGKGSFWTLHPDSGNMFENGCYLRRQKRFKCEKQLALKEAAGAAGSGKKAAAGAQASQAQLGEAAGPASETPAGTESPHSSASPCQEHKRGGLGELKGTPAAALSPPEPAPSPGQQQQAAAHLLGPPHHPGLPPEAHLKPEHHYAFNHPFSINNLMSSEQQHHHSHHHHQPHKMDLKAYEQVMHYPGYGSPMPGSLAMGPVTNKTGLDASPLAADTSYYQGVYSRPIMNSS
Method in brief: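 Fluorescence signal of reporter cDNA fragments, separated by capillary electrophoresis, reflects endogenous transcription factor activity in transfected HepG2 after 24 h. Both increases and decreases fitted against DMSO.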

[18] = ATG_FoxO_CIS: Attagene CIS-FACTORIAL HepG2 Assay for human Forkhead box O (FoxO) (AID 2282943); conditions: HepG2 Attagene cis-reporter, FoxO element, mRNA; actives raise or lower the signal
Method in brief: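 HepG2 cells transiently transfected with cis-element-driven reporter units report endogenous FoxO activity. After 24 h chemical exposure, reporter mRNA quantified by RT-PCR, fluorescent labeling, HpaI digestion and capillary electrophoresis; bidirectional fit versus DMSO.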

[19] = ATG_GATA_CIS: Attagene CIS-FACTORIAL HepG2 Assay for human GATA Binding Protein (AID 2282944); conditions: HepG2 GATA cis-element reporter, Attagene multiplex mRNA; actives raise or lower the signal
Method in brief: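 HepG2 cells transiently transfected with multiplexed cis-element reporter units reflecting endogenous transcription factor activity; reporter mRNA measured after 24 h dosing by RT-PCR, 6-FAM labeling, HpaI digestion and capillary electrophoresis. Bidirectional fitting versus DMSO baseline.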

[20] = ATG_AP_2_CIS: Attagene CIS-FACTORIAL HepG2 Assay for human Activator Protein 2 (AP-2) (AID 2282932); conditions: HepG2 AP-2 cis-reporter, Attagene transcription factor profiling; actives raise or lower the signal
Method in brief: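 Read-out: fluorescent reporter mRNA via RT-PCR and capillary electrophoresis, 24 h post-dose in transiently transfected HepG2. Endogenous factors drive cis-promoter reporters; gain or loss of signal fitted bidirectionally against DMSO.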

Measured: AC50

CC(Cl)COP(=O)(OCC(C)Cl)OCC(C)Cl (stereo not drawn)
not listed: [20]
inactive: all other assays above

CCCC(CC)c1ccccc1 (stereo not drawn)
active: [4] 153 µM | [7] 167 µM | [15] 45.1 µM
not listed: [8] | [11] | [19]
inactive: all other assays above

CC1=C(O)C(=O)C(C)O1 (stereo not drawn)
not listed: [8] | [14] | [17]
inactive: all other assays above

CCC1COC(=O)O1 (stereo not drawn)
not listed: [8] | [14] | [17] | [19]
inactive: all other assays above

C=C(C)[C@@H]1CC=C(C)CC1
not listed: [8] | [9] | [15] | [19]
inactive: all other assays above

CCCC/C=C/C=C\C=O
active: [4] 159 µM | [5] 135 µM | [7] 149 µM | [13] 100 µM
not listed: [8]
inactive: all other assays above

CC(C)(C)N
not listed: [15] | [19] | [20]
inactive: all other assays above

CCOC(=O)CC(=O)c1ccccc1
not listed: [11] | [13] | [19] | [20]
inactive: all other assays above

CCOC(=O)[C@H](O)[C@@H](O)C(=O)OCC
not listed: [20]
inactive: all other assays above

c1ccc2c(c1)[nH]c1ccccc12
active: [6] 18 µM
not listed: [20]
inactive: all other assays above

CCCCCCOC(=O)CCCCC(=O)OCCCCCC
active: [15] 27.5 µM
not listed: [8] | [13] | [14]
inactive: all other assays above

CC/C=C\CCOC(=O)c1ccccc1O
not listed: [10] | [15] | [20]
inactive: all other assays above

CCC(C)(O)CCCC(C)C (stereo not drawn)
not listed: [13] | [20]
inactive: all other assays above

COc1ccc(C(=O)c2ccccc2)c(O)c1
active: [4] 79.6 µM | [5] 115 µM | [7] 168 µM | [13] 85.1 µM | [15] 5.69 µM
not listed: [8]
inactive: all other assays above

CCCCOC(=O)C(C)CC (stereo not drawn)
not listed: [8] | [17] | [19]
inactive: all other assays above
